Source: PubChem BioAssay AID1631 (National Center for Advancing Translational Sciences (NCATS), 2009)
Out of some 260,000 compounds screened, about 890 (0.34%) were called active. Roughly 1% stayed inconclusive and do not appear here. Shown is part of a subset that was picked to be rich in actives. Where a call stands in place of a potency, no number is given. Values without a mark were called inactive. Calls follow the shape of the dose curve; as a rule, active = well fitted activation curve with a large enough effect; inconclusive = small, poorly fitted or top-dose-only effect; inactive = no such curve, though single readings can be large or run the other way.

These compounds were tested against Pyruvate kinase PKM (Homo sapiens) (UniProt P14618) (assay: qHTS Assay for Activators of Human Muscle isoform 2 Pyruvate Kinase). Details: purified PKM2, Kinase-Glo ATP luminescence; Potency: activation; series mostly up to 57.5 µM.
Chain of Pyruvate kinase PKM (Homo sapiens) (P14618 whole entry, looked up, canonical isoform): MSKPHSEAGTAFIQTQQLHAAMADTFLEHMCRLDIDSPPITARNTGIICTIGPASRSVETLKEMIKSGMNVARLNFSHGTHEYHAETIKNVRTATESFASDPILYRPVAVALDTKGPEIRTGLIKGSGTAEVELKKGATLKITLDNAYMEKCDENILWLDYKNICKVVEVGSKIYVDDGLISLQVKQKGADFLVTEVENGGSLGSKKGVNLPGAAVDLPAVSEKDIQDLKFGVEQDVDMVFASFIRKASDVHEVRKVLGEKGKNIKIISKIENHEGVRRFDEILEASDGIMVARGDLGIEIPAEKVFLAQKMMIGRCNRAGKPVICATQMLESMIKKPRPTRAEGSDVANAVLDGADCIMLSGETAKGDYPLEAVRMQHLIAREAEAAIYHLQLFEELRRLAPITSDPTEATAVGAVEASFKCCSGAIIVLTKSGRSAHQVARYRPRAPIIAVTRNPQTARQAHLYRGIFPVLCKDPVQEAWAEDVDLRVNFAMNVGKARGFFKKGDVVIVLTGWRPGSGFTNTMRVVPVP
How it was run: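 Purified hPK-M2 (>95% pure) converted ADP (0.1 mM final) to ATP with 0.5 mM PEP in 50 mM imidazole pH7.2, KCl, MgCl2, Tween 20, BSA; 1 h at room temperature. ATP detected by Kinase-Glo luminescence.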
Also: nearly all actives have a fitted effect of over 55% in size.
Potency is read from the fitted curve at half-maximal effect.

Structure (SMILES) | Potency | activation
Cc1ccc(C(=O)c2coc3ccc(O)c(CN(C)C)c23)cc1 | inactive | 
COc1ccc(Nc2ncnc3ccc(Br)cc23)c(OC)c1 | inactive | 
S=C(Nc1ccc(Br)cc1)NC1CCN(Cc2ccccc2)CC1 | inactive | 
COc1ccccc1CN(C)C(=O)c1cc2ccccc2o1 | inactive | 
O=c1c2ccccc2nc(CSc2nnnn2-c2ccccc2)n1-c1ccccc1 | inactive | 
CSc1ccc(S(=O)(=O)N2CCC(C(=O)NCCc3ccccc3)CC2)cc1 | inactive | 
Nc1nnc(SCn2nnc3ccccc3c2=O)s1 | inactive | 
O=C(CCCCCn1c(=S)[nH]c2ccsc2c1=O)NC1CCCCC1 |  | 13.9% [at 0.46 µM, 0% is enzyme alone, no compound]
COc1ccccc1CN1CCN(C(c2ccccc2)c2ccccc2)CC1 | inactive | 
CCc1nnc(NC(=O)c2c(O)c3c([nH]c2=O)CCCC3)s1 | inactive | 
Nc1c(Cl)cc(-c2csc(N3CCCC3c3nc4cc(Cl)c(Cl)cc4n3CCOCCO)n2)cc1Cl (centres undefined) | inactive | 
C=CC(=O)c1ccc2ccccc2c1 | 10 µM (active) | 
COc1ccc(OCc2cc(C(=O)N3CCCC3)no2)c2ccccc12 | inactive | 
FC(F)(F)c1cccc(Nc2ncnc3ccccc23)c1 | inactive | 
CCCC(C(=O)NC1CCCC1)N(C(=O)Cn1nnc(-c2ccc(C)o2)n1)c1cccc(O)c1 (centres undefined) | inactive | 
CC(=O)c1ccc(N2CCN(C(=O)c3ccc4nc[nH]c4c3)CC2)cc1 | inactive | 
COC(=O)c1ccc(COc2ccc(/C=C/C(=O)c3ccc(OC)c(CSCC(=O)O)c3)cc2OC)cc1 | inactive | 
Cc1cccc(N2CCN(C(=O)c3cccc(N4C(=O)C5C6C=CC(C6)C5C4=O)c3)CC2)c1C (centres undefined) | inactive | 
COc1ccc(C2CC(c3ccccc3)=NN2C(=O)c2ccc(Cl)c([N+](=O)[O-])c2)cc1 (centres undefined) | inactive | 
O=[N+]([O-])c1ccc2c(c1)Nc1nc3ccccc3nc1N2 | inactive | 
CS(=O)(=O)Nc1ccc(C2=NN(S(C)(=O)=O)C(c3cccs3)C2)cc1 (centres undefined) | inactive | 
CCOC(=O)C1(CCOc2ccccc2)CCN(Cc2cc(OC)cc(OC)c2)CC1 | inactive | 
C/C(=N\N(C)C)c1ccc(OCCOc2ccc([N+](=O)[O-])cc2)cc1 | inactive | 
Cc1nc(SCC(=O)N2CC(=O)Nc3ccccc32)c2c(C)c(C)sc2n1 | 12.6 µM (active) | 
CC(CN1CCOCC1)OC(=O)c1ccc(C(C)(C)C)cc1 (centres undefined) | inactive | 

Structure (SMILES) | Potency | activation
O=C(CC1C(=O)NCCN1C(=O)c1ccc([N+](=O)[O-])cc1)Nc1cccc(Cl)c1 (centres undefined) | inactive | 
COc1ccc(CCn2c(=N)c(C(=O)NCc3ccco3)cc3c(=O)n4cccc(C)c4nc32)cc1 | inactive | 
O=C(Nc1cccc(-n2cnnn2)c1)c1cccnc1 | inactive | 
Cc1ccc(C)c(S(=O)(=O)Nc2cccc(-n3cnnn3)c2)c1 | 14.1 µM (active) | 
CCOC(=O)C1(CCOc2ccccc2)CCN(Cc2ccc(C#CCCO)cc2)CC1 | inactive | 
CCCc1cc(C(=O)N2CCCC(CO)(CCCc3ccccc3)C2)n(C)n1 (centres undefined) | inactive | 
Cc1noc(C)c1CSCC(=O)N(CCC(C)C)c1c(N)n(Cc2ccccc2)c(=O)[nH]c1=O | inactive | 
CC1CCN(C(=S)NC(=O)c2ccccc2Br)CC1 | inactive | 
Cc1cccc(-n2ncc(Cl)c(Cl)c2=O)c1 | inactive | 
COc1ccc(N2CCN(S(=O)(=O)c3ccc4c(c3)NC(=O)C(C)C(=O)N4)CC2)cc1 (centres undefined) | inactive | 
COc1cccc(Nc2nnc(SCC(=O)N3CC(=O)Nc4ccccc43)s2)c1 | inactive | 
CCC(C)c1ccccc1NC(=O)CN(C)CC(=O)Nc1ccccc1SC (centres undefined) | inactive | 
COC(=O)c1[nH]c2ccccc2c1NC(=O)CN1CCCc2ccccc21 | 28.2 µM (active) | 
O=C(Nc1nc2ccc([N+](=O)[O-])cc2s1)c1ccc(S(=O)(=O)N2CCCc3ccccc32)cc1 | inactive | 
O=C(Nc1ccc(N2CCOCC2)c(Cl)c1)c1ccc(S(=O)(=O)N2CCOCC2)cc1 | inactive | 
NC(=S)c1ccc(C(N)=S)o1 | 15.8 µM (active) | 
O=C(CCCC(=O)N1CCN(c2cccc(Cl)c2)CC1)c1ccccc1 | inactive | 
CCOC(=O)C1(Cc2ccccc2C)CCCN(C(=O)c2ccc(COC)o2)C1 (centres undefined) | inactive | 
COc1ccc(CCNS(=O)(=O)c2cc3c(cc2C)NC(=O)CO3)cc1OC | inactive | 
CN1CCCN(S(=O)(=O)c2ccc3c(c2)OCCO3)CC1 | 3.55 µM (active) | 
CCOC(=O)c1cccc(NC(=O)C2CCN(c3ncnc4c3nc3n4CCCCC3)CC2)c1 |  | 0.194% [at 0.46 µM, 0% is enzyme alone, no compound]
COc1ccc(CNS(=O)(=O)c2cc(-c3cc(C)no3)ccc2C(C)C)cc1 |  | 2.22% [at 0.46 µM, 0% is enzyme alone, no compound]
COc1ccc(C2=NN(C(=O)CCC(=O)O)C(c3cccs3)C2)cc1OC (centres undefined) | inactive | 
O=C(NCc1ccco1)c1cccn2c(=O)c3c4c(sc3nc12)CCCC4 | 25.1 µM (active) | 
CCC(C)(C)NC(=O)C(c1ccc(O)cc1)N(Cc1ccco1)C(=O)CCC(=O)Nc1ccccn1 (centres undefined) | inactive | 

Structure (SMILES) | Potency | activation
COc1ccc(NC(=O)CSc2nc3ccccc3c(=O)n2C)cc1 | inactive | 
Cc1ccc(C)c(S(=O)(=O)Nc2cc(C)on2)c1 | inactive | 
C[N+](C)(C)CCNC(=O)c1c(O)c2c([nH]c1=O)CCCC2 | inactive | 
Cc1cccc(CSc2nc3c(c(=O)n2C)SCC3)c1 | 15.8 µM (active) | 
COc1ccc(-n2nc(C(=O)NCC(=O)N3CCN(c4ccccc4OC)CC3)c3ccccc3c2=O)c(OC)c1 | inactive | 
Nc1cccc(S(=O)(=O)Nc2ccc(SC(F)F)cc2)c1 | 14.1 µM (active) | 
O=C(Nc1cccc(C(F)(F)F)c1)c1cnccn1 | inactive | 
CCN(C(=O)COc1ccc(C(=O)c2ccccc2)cc1)c1ccccc1 | inactive | 
O=C(N/N=C/c1cccc(OCc2ccccc2)c1)c1ccc(Br)o1 | inactive | 
CCCn1c(CCNc2nc(-c3ccc(OC)cc3)cs2)nc2ccccc21 | inactive | 
Cc1cc2c(cc1S(=O)(=O)NCc1ccc(Cl)cc1)OCC(=O)N2 | inactive | 
COCc1cc(=O)n2[nH]c(C)c(-c3ccccc3)c2n1 |  | -8.06% [at 11.5 µM, 0% is enzyme alone, no compound]
CCOC(=O)c1cc(C(=O)Nc2ccc(S(=O)(=O)Nc3ccc(OC)cc3)cc2)nn1C | inactive | 
COc1ccc(CN2CCCC(N3CCc4ccccc4C3)C2)c(O)c1 (centres undefined) | inactive | 
Cc1ccc(S(=O)(=O)NC2CCCCCC2)cc1C(N)=O | inactive | 
O=C(NCc1cccs1)C1CCN(S(=O)(=O)c2ccc3c(c2)OCCO3)CC1 | 3.98 µM (active) | 
O=C(Nc1ccc(C(=O)N2CCCCC2)cc1)c1cccc([N+](=O)[O-])c1 | inactive | 
Cn1c(SCC(=O)N2CCCCC2)nc2c(c1=O)SCC2 | inactive | 
CCC(=O)Nc1c(S(=O)(=O)c2ccccc2)c2nc3ccccc3nc2n1Cc1ccccc1 | inactive | 
O=c1c2ccccc2nnn1CSc1nnnn1-c1ccccc1 | 28.2 µM (active) | 
CCOC(=O)c1ccc(NC(=O)Cc2cccs2)cc1 | inactive | 
COc1ccc(C(=O)CC(=O)c2ccc(C)cc2)c(O)c1 | inactive | 
CCC1CCCCN1C(=S)Nc1ccc(S(=O)(=O)Nc2ncccn2)cc1 (centres undefined) | inactive | 
COc1ccccc1CCNS(=O)(=O)c1cn(C)nc1C | inactive | 
O=C(N/N=C\c1cc2c(cc1Cl)OCO2)c1ccc(Br)s1 | inactive | 

Structure (SMILES) | Potency | activation
Cc1nc(SCC(=O)N2CCc3ccccc3C2)c2c(C)c(C)sc2n1 | inactive | 
c1ccc(Cc2ccc(OCCn3ccnc3)cc2)cc1 | inactive | 
CCS(=O)(=O)Nc1ccc(C2=NN(C(C)=O)C(c3cccs3)C2)cc1 (centres undefined) | 4.47 µM (active) | 
CCn1c(SCc2ccccc2)nc2c(c1=O)SCC2 | inactive | 
COC(=O)CN1C(=O)[C@H]2[C@@H](C3CC3)N3C(=O)CN(Cc4ccc(-c5ccccc5)cc4)C(=O)[C@@]3(Cc3ccccc3)[C@H]2C1=O | inactive | 
O=C(c1cc(C(=O)N2CCN(c3ccc(F)cc3)CC2)cc([N+](=O)[O-])c1)N1CCN(c2ccc(F)cc2)CC1 | inactive | 
CCCCC(C(=O)NC(C)(C)C)N(Cc1ccccc1)C(=O)c1snc(C(N)=O)c1N (centres undefined) | inactive | 
COc1ccc(C2=NN(C(C)=O)C(c3ccccc3)C2)cc1 (centres undefined) | inactive | 
CCN1C(=S)N[C@@H](CCc2ccccc2)[C@H](C(=O)OC)[C@H]1C | inactive | 
CC(=O)N1CCc2c(sc(NC(=O)CCS(=O)(=O)c3ccccc3)c2C#N)C1 | inactive | 
O=C(CNc1cccc(S(=O)(=O)N2CCCCC2)c1)Nc1ccccc1F | inactive | 
Cc1cccc(NC(=S)NCCc2ccc(Cl)cc2)c1C | inactive | 
Cc1ccc2nc(C)cc(N/N=C/c3ccc(F)cc3)c2c1 | 15.8 µM (active) | 
O=c1cc(Cn2nnc(-c3ccc(Cl)cc3)n2)nc2sccn12 | 14.1 µM (active) | 
O=C(Nc1cccc(F)c1)NC1CCCc2ccccc21 (centres undefined) | inactive | 
CCn1c(=O)c(=O)n(CC)c2cc(S(=O)(=O)N3CCc4ccccc43)ccc21 | inactive | 
COc1ccc(-n2cc(-c3ccccc3)c3c(=S)nc[nH]c32)cc1 |  | -7.56% [at 0.46 µM, 0% is enzyme alone, no compound]
C=C(C)Cn1c(SCC(=O)NCc2ccco2)nc2sc3c(c2c1=O)CCC3 | inactive | 
Oc1ccc(C2Nc3cccc4cccc(c34)N2)cc1 | inactive | 
CCN(CC)CCn1c(N)c(S(=O)(=O)c2ccccc2)c2nc3ccccc3nc21 | inactive | 
CC[C@]1(c2ccccc2OC)C(=O)N(C(=O)OC)N1C(=O)OC | inactive | 
CCCn1c(C2CCCN2c2nc(-c3ccc(C)cc3)cs2)nc2cc(Cl)c(N3CCCCC3)cc21 (centres undefined) | inactive | 
CC(=O)c1cc2c(cc1NC(=O)Cn1nc(-c3ccc(F)cc3)ccc1=O)OCO2 | inactive | 
CC/C(O)=N\S(=O)(=O)c1ccc(N=NN(C)C)cc1 | inactive | 
